# Screening results deposited in PubChem BioAssay by National Center for Advancing Translational Sciences (NCATS).
# Rows were chosen to be rich in hits. Some 12% of all compounds tested hit in one or more screens of this group.
# G9a inh: qHTS Assay for Inhibitors of Histone Lysine Methyltransferase G9a. G9a H3K9 monomethylation, AlphaScreen, 2 h. Potency, µM (top dose mostly 102 µM), for the others: at the top dose activity, negative = inhibition, actives largely listed as inhibitors. 8.8% of 350,000 active. AID 504332, 2011; note: potency is the fitted concentration of half-maximal effect; % is set by controls: 0 for no effect and ±100 for the full control effect; nearly all actives have a fitted effect of over 75% in size
# Target sequence (Q96KQ7 913-1193 limits assumed): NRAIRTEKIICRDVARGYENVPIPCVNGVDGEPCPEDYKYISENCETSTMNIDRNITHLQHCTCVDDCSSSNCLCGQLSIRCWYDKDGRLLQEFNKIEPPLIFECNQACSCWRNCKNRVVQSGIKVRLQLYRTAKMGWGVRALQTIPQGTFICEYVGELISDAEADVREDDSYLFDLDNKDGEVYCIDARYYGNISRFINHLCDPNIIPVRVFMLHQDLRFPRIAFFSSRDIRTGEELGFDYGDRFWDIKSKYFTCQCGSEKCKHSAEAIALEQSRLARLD
#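 G9a (20 nM) was preincubated 15 min with compound, then reacted 2 h at room temperature with 500 nM biotin-H3K9 peptide and 20 µM SAM. Monomethyl-H3K9 detected by AlphaScreen using anti-H3K9me1 antibody.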
# PI5P4Ka inh: qHTS for Inhibitors of phosphatidylinositol 5-phosphate 4-kinase (PI5P4K). AID 652105, 2013. PI5P4Kalpha enzyme, ADP-Glo luminescence, 60 min; hits give low values. Phosphatidylinositol 5-phosphate 4-kinase type-2 alpha (Homo sapiens), P48426. 1.2% of 330,000 active. max response, %; active = max response of -50% or lower; inconclusive = between -30% and -50%; inactive = -30% or higher; note: value at the top dose of about 77 µM; % is set by controls: 0 for no effect and ±100 for the full control effect
#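 Reactions run in 0.038 M HEPES pH 7.4, 0.28 mM EGTA, 0.1% CHAPS and 5% DMSO, with PI5P4Kalpha, substrate, compound and 5 microM ATP final, one hour at room temperature. Readout is ADP-Glo luminescence.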
# PLK1 PBD block: qHTS for Inhibitors of PLK1-PDB (polo-like kinase 1 - polo-box domain): Primary Screen. Plk1 PBD binding of FITC phosphopeptide, fluorescence polarization. Potency, µM, for inactives: max response, negative = inhibition, hits mostly inhibitors. 2.8% of 360,000 active; note: potency is the fitted concentration of half-maximal effect; series mostly up to about 57 µM; % is set by controls: 0 for no effect and ±100 for the full control effect; nearly all actives have a fitted effect of over 65% in size
# HP1b chromo inh: HTS for Inhibitors of HP1-beta Chromodomain Interactions with Methylated Histone Tails. AlphaScreen HP1-beta / biotin-H3K9me3 peptide binding. 0.56% of 390,000 active. AID 540317, 2011. Potency, µM (titrated, usually from 114 µM), inactives show at the highest dose activity change, negative = inhibition, most hits filed as inhibitors. Chromobox protein homolog 1 (Homo sapiens), P83916; note: potency is the fitted concentration of half-maximal effect; nearly all actives have a fitted effect of over 70% in size
# Target sequence (P83916 whole entry, looked up): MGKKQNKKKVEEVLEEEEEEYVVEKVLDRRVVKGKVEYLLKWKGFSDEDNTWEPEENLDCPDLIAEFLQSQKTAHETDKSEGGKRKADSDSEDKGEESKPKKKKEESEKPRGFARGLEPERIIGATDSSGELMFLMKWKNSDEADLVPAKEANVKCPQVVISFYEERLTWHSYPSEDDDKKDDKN
#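 HP1-beta protein (50 nM final) preincubated 30 min at room temperature with biotinylated H3(1-18)K9me3 peptide (50 nM) in PBS pH 7.4, 0.01% Tween-20, then compound added for 30 min. AlphaScreen streptavidin donor/nickel chelate acceptor beads (10 ug/mL final), 30 min dark, luminescence read.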
# JMJD2A Tudor inh: qHTS Assay for Inhibitors of JMJD2A-Tudor Domain; Lysine-specific demethylase 4A (Homo sapiens), O75164; AlphaScreen JMJD2A-Tudor / H3K4me3 peptide binding; Potency, µM (top dose mostly 114 µM), for inactives: at the top dose activity change, negative = inhibition, hits mostly inhibitors; 4.4% of 390,000 active; AID 504339, 2011; note: potency is the fitted concentration of half-maximal effect; % is set by controls: 0 for no effect and ±100 for the full control effect; nearly all actives have a fitted effect of over 50% in size
# BAZ2B inh: qHTS Assay for Inhibitors of BAZ2B; AlphaScreen BAZ2B-H3K14Ac peptide displacement; Potency, µM (top dose mostly 114 µM), without a hit: at the top dose activity change, negative = inhibition, most hits filed as inhibitors; 4.4% of 360,000 active; note: potency is the fitted concentration of half-maximal effect; % is set by controls: 0 for no effect and ±100 for the full control effect; nearly all actives have a fitted effect of over 60% in size
#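 AlphaScreen displacement of biotin-H3(5-23)K14Ac peptide (50 nM final) from BAZ2B (50 nM final) in PBS pH 7.4, 0.01% Tween-20; complex preformed 30 min RT, then compounds (top 110 uM) 30 min RT, beads 20 min dark.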
# The depositor's hits bear a star; u = inconclusive; x = not tested or not shown; [ ] = dose if it differs, or a comment. Unless noted, calls come from the whole dose curve; as a rule, active = well fitted curve in the direction sought with a large enough effect; inconclusive = small, poorly fitted or top-dose-only effect, or another doubt; inactive = no such curve, though single readings can be large; an effect the other way counts as inactive or inconclusive.
SMILES,G9a inh,PI5P4Ka inh,PLK1 PBD block,HP1b chromo inh,JMJD2A Tudor inh,BAZ2B inh
O=C(CCc1ccc(Oc2cc([N+](=O)[O-])cc([N+](=O)[O-])c2)cc1)N1CCCCC1,u,-15,-6%,-58%,56µM*,25µM*
COc1ccc(C(=O)Nc2nnc(CC(=O)N/N=C/c3ccc(O)cc3O)s2)cc1,-2%,x,x,x,x,-5%
CC(=O)c1ccc2cccc3c2c1N=CN3C,45µM*,x,-22%,21%,-13%,-22%
CCNC(=O)c1sc(=S)n(CC)c1N,13µM*,-1,27µM*,-31%,-17%,u
COc1ccc(-c2c(C3C4C=CCC(C)C4C(=O)N3Cc3ccccc3)ccc3ccccc23)cc1 (stereo unspecified),x,x,x,5%,-32%,x
O=C1SCCC1NS(=O)(=O)c1ccc([N+](=O)[O-])cc1 (stereo unspecified),50µM*,-26,-21%,3%,-16%,u
CCS(=O)(=O)Nc1cc(-c2cn3ccc(C)cc3n2)ccc1C,-15%[59 µM],x,x,29%,-20%,-26%
COc1cc(NC(=O)COCc2cc(-c3ccc4c(c3)OCO4)on2)c(OC)cc1Cl,-8%[59 µM],x,x,13%,-16%,2%
Cc1onc(-c2c(F)cccc2Cl)c1C(=O)N1CCSCC1,50µM*,1,-5%,45%,7%,-11%
O=[N+]([O-])c1ccccc1OCCNCc1ccccc1,7.9µM*,1,-3%,u,45µM*,u
Cc1cccnc1C(NC(=O)C1CCN(CCCOc2ccccc2)CC1)c1ccc(F)cc1 (stereo unspecified),x,0,-2%,x,x,x
COC(=O)CC1C(C)(C)C(O)C2CC3=C4C=C(OC)OC(c5ccoc5)[C@]4(C)CCC3[C@@]1(C)C2=O (stereo partly specified),-21%[2.33 µM],x,x,x,x,x
O=c1ccc(-c2ccccc2)nn1Cc1c(F)cccc1Cl,5%[59 µM],x,x,58%,10%,12%
O=C1C2C3C=CC(C4CC34)C2C(=O)N1c1ccc2c(c1)OCO2 (stereo unspecified),50µM*,-15,-16%,46%,0%,x
CCc1cccc(CC)c1NC(=O)COC(=O)c1cccc(S(=O)(=O)N2CCc3ccccc3C2)c1,18%[59 µM],-2,2%,40%,8%,5%
O=C(c1ccccc1Oc1ccc(C(F)(F)F)cc1[N+](=O)[O-])N1CCOCC1,-2%[59 µM],3,-9%,17%,-13%,3%
CN(C)S(=O)(=O)c1cc(NC(=O)COC(=O)c2nc(Cl)ccc2Cl)ccc1Cl,x,-6,-8%,3%[57 µM],-26%,x
CCOC(=O)c1cccc(NC(=O)CSc2ncc3c(n2)-c2ccccc2N(C)S3(=O)=O)c1,1%[59 µM],x,x,28%,4%,0%
Cc1onc(-c2c(F)cccc2Cl)c1C(=O)Nc1sc2c(c1C#N)CCC(C(C)(C)C)C2 (stereo unspecified),u,2,-11%,2%,-24%,-3%
Cc1nc(Nc2ncc(C(=O)Nc3c(C)cccc3Cl)s2)cc(N2CCN(CCO)CC2)n1,-6%[12.7 µM],x,x,x,x,x
Cc1cc(SCC(=O)c2ccccc2)nc(C)n1,50µM*,1,-11%,39%,-6%,9%
CNC(=O)C[C@@H](N)C(=O)N[C@@H](C(=O)N[C@@H]1C(=O)N2[C@@H]1SC(C)(C)[C@@H]2C(=O)O)c1ccc(O)cc1,-45%[12.7 µM],x,x,x,x,x
O=C(Nc1ccccc1C(=O)O)c1cccc(NC(=O)c2ccc(Br)o2)c1,18µM*,u,-20%,11%,-30%,-1%
CCOc1ccc(/C=C2\CCC(C3CCCC3)C2=O)cc1 (stereo unspecified),-6%,8,-1%,24%,5%,3%
CCN(CC)C(=O)c1cccc2nc3ccccc3nc12,0%,-11,u,-7%,79µM*,-2%
SMILES,G9a inh,PI5P4Ka inh,PLK1 PBD block,HP1b chromo inh,JMJD2A Tudor inh,BAZ2B inh
O=C1NC(=S)S/C1=C\c1coc2ccc(O)cc2c1=O,45µM*,-100*,u,12%,-1%[11.4 µM],u
COc1ccc(S(=O)(=O)N2CCCCCC2)cc1C(=O)N1CCN(c2ccccc2O)CC1,6%[0.501 µM],u,0%,9%,-21%,-2%
CC(=O)Nc1cccc2c1C(=O)N(c1ccccc1OC(C)=O)C2=O,18%,0,-15%,65%,-10%,12%
Cc1cc(OCC(=O)NCCO)ccc1Cl,-5%[59 µM],-1,-12%,47%,-12%[57.1 µM],1%
CC(=NCCc1ccccc1)C1=C(O)CSC1=O,20%[59 µM],-19,12µM*,-14%,-23%[11.4 µM],-4%
Cc1ccc(NS(=O)(=O)c2ccc3c(c2)CCN(C(=O)C(F)(F)F)C3)cc1C,x,x,x,x,-14%,x
COc1cc(NC(=O)Cn2c(=O)n(C(C)C)c(=O)c3oc4ccccc4c32)cc(OC)c1,1%[59 µM],x,x,23%,-5%,-15%
Cc1cc(=O)[nH]c(SCC(=O)c2ccc(C(C)C)cc2)n1,u,2,-5%,39%,-1%,-3%
COCCN1CC(CNC(=O)c2cc(COc3ccc(C)c(C)c3)on2)CC1=O (stereo unspecified),-1%,-7,-18%,52%,-20%,-22%
Cc1ccc(CN2CC(C(=O)Nc3cc(S(C)(=O)=O)ccc3Cl)CC2=O)cc1 (stereo unspecified),u,-24,4%,8%,-27%,50µM*
CCCCc1ccc(-n2c(Cc3cccs3)n[nH]c2=S)cc1,1.8µM*,-5,-16%,-19%,u,u
CC(C)NCCCCOc1cccc(Br)c1,28µM*,-8,19µM*,26%,35µM*,50µM*
Cc1cccc(N=Cc2[nH]c3ccc(Br)c(Cl)c3c2O)c1,10µM*,-25,1%,u,u,-13%
O=C(O)COc1ccc2c(c1)O/C(=C\c1cccs1)C2=O,-37%,-26,-11%,21%,-1%,-16%
Cc1c(NS(=O)(=O)c2cccc(C(=O)NCc3ccco3)c2)c(=O)n(-c2ccccc2)n1C,x,-16,-15%,-36%,63µM*,x
S=c1[nH]nc(-c2ccccc2)c2ccccc12,u,1,-15%,-6%,-17%,-24%
O=C(CCNC(=O)c1ccc(Br)cc1)Nc1ccc(S(=O)(=O)N2CCOCC2)cc1,x,1,1%,27%,-8%,x
Cc1nn(-c2ccccc2)c(Cl)c1C1C(C#N)=C(N)Oc2c1c(C)nn2-c1ccccc1 (stereo unspecified),x,-10,-27%,-5%,u,u
CCOC(=O)COc1ccc(Br)cc1/C=C\c1[nH]c(=O)[nH]c(=O)c1[N+](=O)[O-],u,-74*,-20%,u,-18%,-34%
